About 8,800 targets were measured; listed, in parts, are those with a hit and a random draw of the rest. About 0.5% of all pairs of compound and target were hits. Unmarked numbers belong to inactive results.

Chain of UniProt Q99755 (Q99755 whole entry, looked up): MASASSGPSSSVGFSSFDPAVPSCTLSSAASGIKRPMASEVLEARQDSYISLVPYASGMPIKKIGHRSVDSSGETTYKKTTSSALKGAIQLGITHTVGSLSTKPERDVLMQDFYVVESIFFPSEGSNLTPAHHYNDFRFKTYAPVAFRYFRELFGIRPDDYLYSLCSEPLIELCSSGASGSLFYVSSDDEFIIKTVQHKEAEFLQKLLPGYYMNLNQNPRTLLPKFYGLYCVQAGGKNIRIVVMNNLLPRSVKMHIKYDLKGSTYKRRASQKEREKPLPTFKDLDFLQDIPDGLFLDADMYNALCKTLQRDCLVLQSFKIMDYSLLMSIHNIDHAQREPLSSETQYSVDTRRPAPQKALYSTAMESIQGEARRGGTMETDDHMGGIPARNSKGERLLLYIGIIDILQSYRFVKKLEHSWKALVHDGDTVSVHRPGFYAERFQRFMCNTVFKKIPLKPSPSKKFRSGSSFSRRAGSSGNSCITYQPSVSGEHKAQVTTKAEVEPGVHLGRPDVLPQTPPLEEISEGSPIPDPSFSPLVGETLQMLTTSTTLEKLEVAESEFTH
Chain of UniProt P11309 (P11309 whole entry, looked up): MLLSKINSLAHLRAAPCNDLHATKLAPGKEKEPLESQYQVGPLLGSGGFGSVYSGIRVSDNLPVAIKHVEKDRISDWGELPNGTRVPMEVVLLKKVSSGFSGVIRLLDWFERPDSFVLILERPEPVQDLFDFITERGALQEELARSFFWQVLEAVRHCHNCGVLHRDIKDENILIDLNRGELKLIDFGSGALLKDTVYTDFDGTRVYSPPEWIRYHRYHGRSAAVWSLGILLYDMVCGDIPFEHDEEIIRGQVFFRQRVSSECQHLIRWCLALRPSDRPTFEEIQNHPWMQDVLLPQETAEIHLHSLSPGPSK
Chain of UniProt P45877 (P45877 whole entry, looked up): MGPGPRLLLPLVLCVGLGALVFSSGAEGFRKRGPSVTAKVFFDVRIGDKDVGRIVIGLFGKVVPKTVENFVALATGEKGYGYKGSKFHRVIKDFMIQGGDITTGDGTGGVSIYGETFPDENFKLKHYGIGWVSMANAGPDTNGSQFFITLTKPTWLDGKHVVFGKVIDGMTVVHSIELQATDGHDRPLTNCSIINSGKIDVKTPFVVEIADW
Chain of UniProt Q9UHX1 (Q9UHX1 whole entry, looked up): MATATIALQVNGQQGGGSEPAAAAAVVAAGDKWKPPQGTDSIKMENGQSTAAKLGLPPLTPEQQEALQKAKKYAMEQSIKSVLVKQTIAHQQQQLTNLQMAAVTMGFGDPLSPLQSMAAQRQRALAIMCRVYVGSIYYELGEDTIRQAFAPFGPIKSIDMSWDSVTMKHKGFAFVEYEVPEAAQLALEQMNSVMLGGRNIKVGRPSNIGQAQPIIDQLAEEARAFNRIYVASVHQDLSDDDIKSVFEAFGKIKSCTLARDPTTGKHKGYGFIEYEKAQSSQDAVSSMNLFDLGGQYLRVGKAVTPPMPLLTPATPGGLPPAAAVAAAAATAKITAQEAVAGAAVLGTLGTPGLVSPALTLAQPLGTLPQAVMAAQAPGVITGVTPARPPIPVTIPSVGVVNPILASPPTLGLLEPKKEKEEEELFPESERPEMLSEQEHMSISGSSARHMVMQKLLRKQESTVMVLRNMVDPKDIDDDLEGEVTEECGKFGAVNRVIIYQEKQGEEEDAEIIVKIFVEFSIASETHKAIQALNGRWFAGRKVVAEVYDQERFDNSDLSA
Chain of UniProt O94806 (O94806 whole entry, looked up): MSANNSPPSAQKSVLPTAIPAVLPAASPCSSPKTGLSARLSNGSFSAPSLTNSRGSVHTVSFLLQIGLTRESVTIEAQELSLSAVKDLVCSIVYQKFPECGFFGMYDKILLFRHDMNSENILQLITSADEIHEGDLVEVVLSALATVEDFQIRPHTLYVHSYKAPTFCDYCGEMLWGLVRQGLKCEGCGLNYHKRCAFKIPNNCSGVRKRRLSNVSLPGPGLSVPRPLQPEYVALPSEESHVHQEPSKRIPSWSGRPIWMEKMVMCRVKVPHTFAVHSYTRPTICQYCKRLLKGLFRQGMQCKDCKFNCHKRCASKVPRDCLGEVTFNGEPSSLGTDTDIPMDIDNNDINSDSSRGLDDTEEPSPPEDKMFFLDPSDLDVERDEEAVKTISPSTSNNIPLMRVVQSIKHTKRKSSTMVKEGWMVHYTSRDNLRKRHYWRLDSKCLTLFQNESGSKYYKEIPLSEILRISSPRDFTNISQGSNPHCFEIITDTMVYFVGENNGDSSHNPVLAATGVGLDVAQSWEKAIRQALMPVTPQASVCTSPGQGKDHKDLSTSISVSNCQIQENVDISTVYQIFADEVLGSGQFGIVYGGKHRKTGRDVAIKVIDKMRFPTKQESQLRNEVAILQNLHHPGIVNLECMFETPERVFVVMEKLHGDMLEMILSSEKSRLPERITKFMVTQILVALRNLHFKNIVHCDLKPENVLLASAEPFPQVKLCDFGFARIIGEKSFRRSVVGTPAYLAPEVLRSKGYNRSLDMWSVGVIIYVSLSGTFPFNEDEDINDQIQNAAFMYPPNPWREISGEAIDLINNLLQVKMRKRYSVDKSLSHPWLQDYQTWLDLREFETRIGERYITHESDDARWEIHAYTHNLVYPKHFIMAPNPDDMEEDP
Chain of UniProt Q8TAE6 (Q8TAE6 whole entry, looked up): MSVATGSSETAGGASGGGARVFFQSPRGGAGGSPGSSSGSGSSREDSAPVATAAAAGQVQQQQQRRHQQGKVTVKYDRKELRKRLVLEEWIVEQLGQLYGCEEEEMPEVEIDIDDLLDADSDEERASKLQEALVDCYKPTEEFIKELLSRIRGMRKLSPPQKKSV
Chain of UniProt Q9BRQ0 (Q9BRQ0 whole entry, looked up): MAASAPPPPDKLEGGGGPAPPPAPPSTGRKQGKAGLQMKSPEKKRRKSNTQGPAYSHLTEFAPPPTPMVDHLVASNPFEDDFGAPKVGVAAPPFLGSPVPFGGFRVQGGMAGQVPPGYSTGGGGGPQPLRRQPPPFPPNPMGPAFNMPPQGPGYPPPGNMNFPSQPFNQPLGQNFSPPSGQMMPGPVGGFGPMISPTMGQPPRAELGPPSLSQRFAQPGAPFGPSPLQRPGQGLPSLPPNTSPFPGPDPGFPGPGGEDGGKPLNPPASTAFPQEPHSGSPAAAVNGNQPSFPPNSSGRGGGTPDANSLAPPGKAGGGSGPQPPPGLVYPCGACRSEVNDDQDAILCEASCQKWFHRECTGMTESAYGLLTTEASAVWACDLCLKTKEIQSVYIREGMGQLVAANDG
Chain of UniProt P48736 (P48736 whole entry, looked up): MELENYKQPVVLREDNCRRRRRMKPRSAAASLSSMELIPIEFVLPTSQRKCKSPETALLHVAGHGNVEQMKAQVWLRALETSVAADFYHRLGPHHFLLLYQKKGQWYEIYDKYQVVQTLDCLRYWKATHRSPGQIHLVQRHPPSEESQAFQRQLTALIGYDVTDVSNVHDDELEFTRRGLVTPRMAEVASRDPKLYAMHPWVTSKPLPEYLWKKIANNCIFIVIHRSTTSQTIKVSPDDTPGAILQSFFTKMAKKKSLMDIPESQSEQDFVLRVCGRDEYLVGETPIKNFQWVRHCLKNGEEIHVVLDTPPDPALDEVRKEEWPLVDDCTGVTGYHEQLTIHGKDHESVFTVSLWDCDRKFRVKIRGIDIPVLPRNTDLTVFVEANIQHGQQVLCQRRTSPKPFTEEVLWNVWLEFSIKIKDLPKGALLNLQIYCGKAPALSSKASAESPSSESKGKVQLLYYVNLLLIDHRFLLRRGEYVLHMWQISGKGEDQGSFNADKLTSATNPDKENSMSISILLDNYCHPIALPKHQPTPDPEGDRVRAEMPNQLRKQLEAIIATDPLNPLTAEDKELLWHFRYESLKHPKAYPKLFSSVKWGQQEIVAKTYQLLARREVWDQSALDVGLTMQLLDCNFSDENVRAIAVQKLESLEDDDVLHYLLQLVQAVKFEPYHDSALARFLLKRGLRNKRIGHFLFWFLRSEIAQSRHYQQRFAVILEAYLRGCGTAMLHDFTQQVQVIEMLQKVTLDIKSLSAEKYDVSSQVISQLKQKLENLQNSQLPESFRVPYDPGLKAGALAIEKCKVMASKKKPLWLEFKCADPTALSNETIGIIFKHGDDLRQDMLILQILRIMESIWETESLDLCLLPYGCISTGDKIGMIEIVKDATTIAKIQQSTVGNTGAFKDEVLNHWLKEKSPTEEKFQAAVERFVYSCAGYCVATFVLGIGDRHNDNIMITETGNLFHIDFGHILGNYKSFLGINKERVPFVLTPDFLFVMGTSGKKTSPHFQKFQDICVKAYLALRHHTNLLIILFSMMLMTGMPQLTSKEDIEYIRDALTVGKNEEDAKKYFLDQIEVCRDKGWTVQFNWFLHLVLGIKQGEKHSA
Chain of UniProt Q15004 (Q15004 whole entry, looked up): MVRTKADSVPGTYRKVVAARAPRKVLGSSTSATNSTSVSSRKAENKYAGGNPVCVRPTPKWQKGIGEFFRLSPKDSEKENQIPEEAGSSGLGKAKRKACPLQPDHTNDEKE
Chain of UniProt Q969Q6 (Q969Q6 whole entry, looked up): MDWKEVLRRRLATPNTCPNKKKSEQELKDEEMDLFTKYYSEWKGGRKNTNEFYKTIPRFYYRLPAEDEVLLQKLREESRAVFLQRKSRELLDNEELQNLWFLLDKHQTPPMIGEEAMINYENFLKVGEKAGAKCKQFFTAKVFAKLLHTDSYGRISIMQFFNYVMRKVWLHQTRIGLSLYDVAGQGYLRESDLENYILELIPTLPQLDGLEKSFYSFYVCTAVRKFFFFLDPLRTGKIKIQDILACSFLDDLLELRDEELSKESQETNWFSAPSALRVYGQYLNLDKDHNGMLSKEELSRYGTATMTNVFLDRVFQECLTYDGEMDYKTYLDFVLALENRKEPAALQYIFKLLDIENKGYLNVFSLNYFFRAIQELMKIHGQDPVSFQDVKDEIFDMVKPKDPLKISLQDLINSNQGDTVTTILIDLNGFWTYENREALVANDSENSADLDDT
Chain of UniProt P06454 (P06454 whole entry, looked up): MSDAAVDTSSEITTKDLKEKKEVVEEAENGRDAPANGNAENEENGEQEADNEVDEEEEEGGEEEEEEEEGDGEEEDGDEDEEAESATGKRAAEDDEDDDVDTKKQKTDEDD

Compound in the first assay: Cc1ccc(NC(=O)c2ccc(CN3CC[C@H](N(C)C)C3)c(C(F)(F)F)c2)cc1Nc1nccc(-c2cncnc2)n1 [bafetinib]
The experiment in a line: log2 fold change, soluble protein after heating vs DMSO (PISA); higher = thermal stabilisation; K562 lysate, 10 uM; active = over 0.2 and 3.5 SD of the protein, either way, in both replicates (recomputed). Summed up:
(§1)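 The values are log-two fold changes in thermal stability compared with solvent controls and come from duplicates. They were obtained by TMTpro 16plex LC-MS/MS, with channel sums equalised, on the supernatant after 21,000xg for 90 min. That supernatant came from crude K562 extract at 1 mg/mL protein treated with 10 μM compound for 30 min, heated for 3 min across 48°C-58°C, pooled and brought to 0.5% NP-40 at 4°C.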
Take PPP2R5C isoform 2 (UniProt Q13362): the log2 fold change is 0.103.
Still for that read-out and setting: next, PIP5K1A (UniProt Q99755): -0.062.
For PRIMPOL (UniProt Q96LW4), the log2 fold change is -0.225.
For the target PCLAF (UniProt Q15004), the log2 fold change is -0.01.
Consider PTK2B (UniProt Q14289), for which the log2 fold change is 0.098.
On to PPIC (UniProt P45877), for which the log2 fold change is -0.061.
Turning to PFN1 (UniProt I3L3D5), the log2 fold change was -0.19.
Still for that read-out and setting: the result for PHC1 (UniProt P78364) reads 0; that for PPP1R12B isoform 6 (UniProt O60237), 0.05; that for PIM1 isoform 2 (UniProt P11309), -0.043.
On to PPP2R3C (UniProt Q969Q6), for which the log2 fold change is 0.022.
Turning to PTMA isoform 2 (UniProt P06454), the log2 fold change is -0.02.
For the target PRKD3 (UniProt O94806), the log2 fold change was -0.086.
Same read-out and setting: the result for PMS1 (UniProt P54277) reads -0.064; that for PYGO2 (UniProt Q9BRQ0), -0.046; that for PPP1R14C (UniProt Q8TAE6), 0.041.
Consider PUF60 isoform 2 (UniProt Q9UHX1), for which the log2 fold change is -0.006.
On to PIK3CD (UniProt O00329), for which the log2 fold change is -0.136.
Still for that read-out and setting: next, PTK2 isoform 2 (UniProt Q05397): -0.087; PHF14 (UniProt O94880): -0.013; PCBP2 (UniProt F8W0G4): -0.223.
On the same count and under the same terms, the result for PLXND1 (UniProt Q9Y4D7) reads -0.461 (active); that for POM121C (UniProt A8CG34), 0.135.
Turning to PPME1 (UniProt Q9Y570), the log2 fold change was -0.081.
With PIK3CG (UniProt P48736), the log2 fold change was -0.111.
PHGDH, A0A286YFE1: the log2 fold change is -0.313.

Compound in a further assay: Cc1cccc(CC(=O)N2CCc3c2ccc(-c2cn(C)c4ncnc(N)c24)c3F)n1
The assay is described as above. The gist of the method:
as §1
On to PPP2R5C isoform 2 (UniProt Q13362), for which the log2 fold change was -0.005.
Same read-out and setting: next, PIP5K1A (UniProt Q99755): -0.034; PCLAF (UniProt Q15004): 0.05; PTK2B (UniProt Q14289): -0.05.
On to PPIC (UniProt P45877), for which the log2 fold change was 0.079.
Same read-out and setting: next, PFN1 (UniProt I3L3D5): 0.015.
On to PDE4DIP (UniProt E9PS60), for which the log2 fold change was 0.147.
Still for that read-out and setting: the result for PIM1 isoform 2 (UniProt P11309) reads -0.025; that for PPP2R3C (UniProt Q969Q6), 0.023.
On the same count and under the same terms, next, PRR4 (UniProt Q16378): 0.252; PREP (UniProt H0Y5Y0): -0.153.
Same read-out and setting: next, PRKD3 (UniProt O94806): 0.46; PMS1 (UniProt P54277): -0.013.
As to PCBP2 (UniProt F8VRH0), the log2 fold change is 0.072.
Same read-out and setting: the result for PYGO2 (UniProt Q9BRQ0) reads -0.022.
Still for that read-out and setting: the result for PPP1R14C (UniProt Q8TAE6) reads 0.336; that for NA (UniProt Q4G0T1), 0.034.
As to PDIA4, A0A499FI48, the log2 fold change was -0.154.
Regarding PUF60 isoform 2 (UniProt Q9UHX1), the log2 fold change is -0.09.
The same measure, in the same setting: the result for PNPLA4 (UniProt P41247) reads -0.138; that for PIK3CD (UniProt O00329), -0.016.
On the same count and under the same terms, the result for PFN3 (UniProt P60673) reads 0.193.
POM121C (UniProt A8CG34): the log2 fold change was -0.091.
Same read-out and setting: next, PIK3CG (UniProt P48736): 0.075; PHKG1 isoform 2 (UniProt Q16816): 0.216.

Values taken from the supplement of paper PMC10849652.
